Results taken from PubChem BioAssay AID624116 (National Center for Advancing Translational Sciences (NCATS), 2012).
Records with an inconclusive call do not appear. A number with no mark means an inactive call. Activity calls are given as the source filed them. Calls follow the shape of the dose curve; as a rule, active = well fitted activation curve with a large enough effect; inconclusive = small, poorly fitted or top-dose-only effect; inactive = no such curve, though single readings can be large or run the other way.

Test: qHTS Assay for Rab9 Promoter Activators: Hit Validation Using Renilla Luciferase Read-Out for Rab9; as to activation, negative = inhibition: % of control where 0% means no effect
Conditions: Huh7 Rab9 promoter Renilla luciferase reporter, 24 h; series mostly up to 76.9 µM; activation, negative = inhibition: at the top concentration
From the text: Niemann Pick Type C (NPC) is a rare neurodegenerative lipidosis that is characterized by lipid storage in the endosomal/lysosomal system. Treatment modalities for this devastating disease are currently non-existent due to the severe obstacles associated with accessing the central nervous system with proteins or genes. The majority of mutations causing NPC disease are missense mutations that are distributed throughout the length of the NPC1 protein, with the most prevalent being the I1061T allele. Although NPC1 mutant proteins may be functional, they are typically trapped in the ER due to misfolding. […] We have developed and optimized a cell based renilla luciferase reporter assay in 1536 well format for the identification of up-regulators of the mutant Rab9 promoter. This assay presents data on the validation of hits from the primary screen, which used a firefly luciferase read-out. NIH Chemical Genomics Center [NCGC] NIH Molecular Libraries Probe Production centers Network [MLPCN] MLPCN Grant: MH089375 Assay Submitter (PI): Yiannis A. Ioannou
Huh7 cells stably expressing NPC promoter-luciferase will be seeded at 1,500 cells/well in 5 uL in 1,536-well white opaque plates with 23 nL/well of compound in DMSO solution. The assay plates will be incubated at 37 deg C for 24 hours, after which 3 uL/well BriteLite plus luciferase detection reagent mixture (Perkin Elmer) will be added. Luminescence signal will be measured in a ViewLux plate reader (Perkin Elmer) after a 10 minute incubation at the room temperature.
Potency is read from the fitted curve at half-maximal effect.

Compared with `CCCNC(=O)C1CCN(S(=O)(=O)c2ccc3[nH]c(=O)ccc3c2)CC1`, `COCCNC(=O)C1CCC(CNS(=O)(=O)c2ccc(F)cc2)CC1` (stereo not given) is lower in “activation, negative = inhibition” value: -0.496% for the first, -3.79% for the second.

Going from `CC1CCCN(C(=S)Nc2ccc(Nc3ccccc3)cc2)C1` (stereo not given) to `Cc1ccc(NC(=O)Nc2cccc3ccccc23)cc1`, the “activation, negative = inhibition” value rises from -6.42% to -5.88%.

Compared with `CC(=O)NC(CCCN1C(=O)c2ccccc2C1=O)c1nnn(C)n1` (stereo not given), `CCCc1cc(C(=O)Nc2ccccc2SC)no1` is higher in “activation, negative = inhibition” value: -10.2% for the first, -2.35% for the second.

Compared with `O=C(CN1C(=O)COc2ccc(Cl)cc21)NCC1CCCO1` (stereo not given), `CCOCC(=O)Nc1c(C(=O)Nc2ccc3c(c2)OCCO3)oc2ccccc12` is lower in “activation, negative = inhibition” value: 9.31% for the first, -30.9% for the second.

Compared with `C=CCc1ccc(OCCOCCNCCOC)c(OC)c1`, `COc1ccccc1OCCCC(=O)NCc1ccco1` is higher in “activation, negative = inhibition” value: -0.15% for the first, 3.32% for the second.

Going from `COc1ccc(C)cc1N(C(=O)CNC(=O)c1ccco1)C(C(=O)NC1CCCC1)c1cccnc1` (stereo not given) to `COc1ccccc1C(=O)Nc1nnc(SCC(=O)NC2CCCC2)s1`, the “activation, negative = inhibition” value falls from 14.4% to 8.95%.

Going from `Cc1ccc(C)c(Nc2cc(C)nc3ncnn23)c1` to `Cc1ccc(N=Cc2sc(O)c3ccccc23)c(C)c1`, the “activation, negative = inhibition” value falls from -1.68% to -9.75%.

Going from `Cc1ccc(S(=O)(=O)/N=C2\C=C(Nc3cccc(C(=O)O)c3)C(=O)c3ccccc32)cc1` to `O=C(CCS(=O)(=O)c1ccccc1)Nc1ccc(-c2nc3ccccc3s2)cc1`, the “activation, negative = inhibition” value rises from -96.1% to 4.91%.

First: Cc1ccc(CNC(=O)Nc2ccc(C)cc2)cc1
Second: COc1ccc(NC(=O)CN(C)C(=O)c2ccc(=O)[nH]c2)cc1
The “activation, negative = inhibition” value of the first is lower: -8.38% for the first, 4.55% for the second.

First: Cc1nnc2n(c1=O)N=C(c1ccc(Cl)cc1)CS2
Second: Cc1csc(NC(=O)CSc2nnc(-c3ccncc3)o2)n1
The “activation, negative = inhibition” value of the first is higher: 1.19% for the first, -4.81% for the second.

Compared with `O=[N+]([O-])c1cnccc1Nc1ccc(F)cc1`, `O=C(COc1ccccc1F)Nc1ccc(-c2nc3ccccc3s2)cc1` is lower in “activation, negative = inhibition” value: -17.4% for the first, -35.1% for the second.

Compared with `N#CC/C(N)=N/NC(=O)CCCNc1ncc(C(F)(F)F)cc1Cl`, `O=C(CSc1nnc(-c2ccccn2)o1)Nc1ccccc1Cl` is higher in “activation, negative = inhibition” value: -11.4% for the first, -4.88% for the second.

Compared with `Cc1[nH]n(-c2cccc3ccccc23)c(=O)c1/C=N/c1sc2c(c1C#N)CCC2`, `CCC(=O)N1c2ccccc2NC2=C(C(=O)CCC2)C1c1ccc(N(C)C)cc1` (stereo not given) is higher in “activation, negative = inhibition” value: -5.17% for the first, 7.05% for the second.

Compared with `N#C/C(=N\Nc1ccc(Cl)cc1)C(=N)N1CCCCC1`, `COC(=O)c1cn(NC(=O)C2CCCCC2)c(=O)c2ccccc12` is higher in “activation, negative = inhibition” value: -66.8% for the first, 0.264% for the second.

First: O=C(C1COc2ccccc2O1)N1CCN(S(=O)(=O)c2ccccc2)CC1 (stereo not given)
Second: COC(=O)c1ccccc1S(=O)(=O)NNC(=O)Nc1ccccc1
The “activation, negative = inhibition” value of the first is lower: -3.31% for the first, 0.761% for the second.

First: C=CCn1c(C)nnc1SCC(=O)Nc1nccs1
Second: CCOc1cc(C(=O)N=c2sccn2C)ccc1OC(F)F
The “activation, negative = inhibition” value of the first is higher: -0.0592% for the first, -5.54% for the second.

Compared with `Cc1nc2sc(C(=O)OC(C)C)c(N)c2c(C)c1C`, `CCOC(=O)c1ccc(NC(=O)Oc2cc(C)c(Cl)cc2C(C)C)cc1` is lower in “activation, negative = inhibition” value: 4.33% for the first, -0.506% for the second.

First: O=C(N/N=C/c1ccc(-c2ccc(Br)cc2)o1)c1ccc2c(c1)OCO2
Second: COCCNC(=O)Cn1nc(-c2ccccc2)c2ccccc2c1=O
The “activation, negative = inhibition” value of the first is lower: -4.86% for the first, -3.11% for the second.

First: O=C(C[N+]1(CC#Cc2ccccc2)CCCCC1)c1ccccc1
Second: NC(=O)C1(NC(=O)[C@@H]2CC3(CC(c4cccc(NC(=O)[C@@H]5CCC(=O)N5)c4)=NO3)CN2C(=O)c2ccccc2)CC1 (stereo not given in full)
The “activation, negative = inhibition” value of the first is higher: 2.41% for the first, -2.9% for the second.

In the case of `COc1ccc(C(c2nnnn2CCc2ccccc2)N2CCN(C3CCCC3)CC2)cc1` (stereo not given), the Potency is reported as 13 µM (active).
With `N#C/C(=C\c1ccc[nH]1)C(=O)Nc1ccccc1Cl` the Potency was 23.2 µM (active).
